For orientation: AC50 means the midpoint of the concentration-response curve, whichever way the signal moves.

Assay [1] addresses Bile acid receptor (Homo sapiens) (UniProt Q96RI1). As to the kind of experiment: ATG_IR1_CIS: Attagene CIS-FACTORIAL HepG2 Assay for human Nuclear Receptor Subfamily 1 Group H Member 4 (NR1H4), IR1 submotif (AID 2282946). To be noted: IR1 reporter transcription, actives raise or lower the signal. The method, boiled down: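 HepG2 cells transiently transfected with multiple cis-promoter-driven reporter units to measure endogenous transcription factor activity; 24 h exposure. Reporter mRNA read by RT-PCR, FAM labelling, HpaI digestion and capillary electrophoresis. Bidirectional fit versus DMSO.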

Assay [2] is described as follows: ATG_GRE_CIS: Attagene CIS-FACTORIAL HepG2 Assay for human Glucocorticoid Response Elements (GRE) (AID 2282947). To be noted: HepG2 GRE cis-reporter, Attagene multiplex mRNA; actives raise or lower the signal. The essentials:
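Transiently transfected HepG2 cells carrying GRE cis-reporter units (endogenous TF activity) dosed 24 h; reporter mRNA quantified by RT-PCR, 6-FAM labelling, HpaI digestion and capillary electrophoresis. Bidirectional fit versus DMSO baseline.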

Assay [3] is described as follows: ATG_ISRE_CIS: Attagene CIS-FACTORIAL HepG2 Assay for human Interferon Regulatory Factor 1 (IRF1) binding to an Interferon-Stimulated Response Element (ISRE) (AID 2282948). The note with it: HepG2 ISRE cis-reporter (Attagene), mRNA transcription readout; actives raise or lower the signal. The essentials: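 HepG2 cells transiently transfected with multiplexed cis-promoter reporter units; after 24 h compound exposure, reporter mRNA quantified by RT-PCR, FAM labelling, HpaI digestion and capillary electrophoresis. Bidirectional fit versus DMSO baseline.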

A short description of assay [4]: ATG_M_32_CIS: Attagene CIS-FACTORIAL HepG2 Assay for M32 Transcription Factor (Internal Marker) (AID 2282949).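 Note: background control marker of the multiplexed CIS panel rather than a real target.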 The note with it: HepG2 Attagene cis-factorial M32 reporter, mRNA; actives raise or lower the signal. The method, boiled down: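 Fluorescent capillary electrophoresis peaks of HpaI-digested, FAM-labelled RT-PCR reporter products give the signal. Source: transiently transfected human liver HepG2 cells, 24 h after chemical dosing; bidirectional fitting against DMSO.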

A short description of assay [5]: ATG_M_06_CIS: Attagene CIS-FACTORIAL HepG2 Assay for M06 Transcription Factor (Internal Marker) (AID 2282950). The note with it: HepG2 Attagene CIS-FACTORIAL M06 internal marker reporter; actives raise or lower the signal. The essentials: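 Measured 24 h post-dosing in transiently transfected HepG2 cells, this internal-marker endpoint reports reporter mRNA via RT-PCR with fluorescent primer extension and capillary electrophoresis. DMSO served as negative control and baseline for bidirectional fitting.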

Assay [6] addresses Hypoxia-inducible factor 1-alpha (Homo sapiens) (UniProt Q16665). In words: ATG_HIF1a_CIS: Attagene CIS-FACTORIAL HepG2 Assay for human Hypoxia Inducible Factor 1 (HIF1A) (AID 2282951). To be noted: HepG2 Attagene cis-factorial HIF1a reporter transcription; actives raise or lower the signal. The essentials: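 RT-PCR/capillary electrophoresis fluorescence readout of reporter transcripts from endogenous-TF-driven cis elements in transfected HepG2 cells, 24 h exposure; activity fitted in both directions against DMSO controls.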

Assay [7] concerns the target Hepatocyte nuclear factor 6 (Homo sapiens) (UniProt Q9UBC0). As to the kind of experiment: ATG_HNF6_CIS: Attagene CIS-FACTORIAL HepG2 Assay for human Hepatocyte Nuclear Factor 6 (HNF6) (AID 2282952). To be noted: HepG2 Attagene cis-factorial HNF6 reporter transcription; actives raise or lower the signal. The method, boiled down:
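Reporter mRNA induction or loss in HepG2 after 24 h exposure; transient cis-MRTU transfection; fragments quantified by capillary electrophoresis; bidirectional analysis, DMSO as negative control.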

In assay [8] the target is Heat shock factor protein 1 (Homo sapiens) (UniProt Q00613). In words: ATG_HSE_CIS: Attagene CIS-FACTORIAL HepG2 Assay for human Heat Shock Transcription Factor 1 (HSE) (AID 2282953). The note with it: HepG2 HSE cis-reporter, Attagene RNA transcription; actives raise or lower the signal. The method, boiled down: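 Reporter mRNA induction in HepG2 is measured 24 h after dosing, using transiently transfected multiplexed cis-regulated reporter units. Signal comes from capillary electrophoresis of labelled RT-PCR products, with DMSO as negative control.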

The nature of assay [9]: ATG_MRE_CIS: Attagene CIS-FACTORIAL HepG2 Assay for human Metal Responsive Element (MRE) (AID 2282954). To be noted: HepG2 MRE cis-reporter transcription, Attagene multiplex; actives raise or lower the signal. The method, boiled down: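 HepG2 cells transiently transfected with cis-element-driven reporter units; mRNA measured 24 h after dosing. Reporter transcripts quantified by RT-PCR, FAM labelling, HpaI digestion and capillary electrophoresis; bidirectional fit versus DMSO.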

Assay [10] in a line: ATG_PBREM_CIS: Attagene CIS-FACTORIAL HepG2 Assay for human Phenobarbital-responsive Enhancer Module (PBREM) (AID 2282955). The note with it: HepG2 PBREM cis-reporter, Attagene multiplexed transcription; actives raise or lower the signal. The method, boiled down: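 Reporter mRNA read by RT-PCR, 6-FAM primer extension, HpaI digestion and capillary electrophoresis. Transfected HepG2 cells, 24 h compound exposure. Gain or loss of signal fitted bidirectionally relative to DMSO baseline.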

Several values for one entry are separate records, joined by “and”; a condition that tells them apart may be missing. Equal values may be shown once. More than one record can exist for a structure, and the calls need not agree. Activity calls are given as the source filed them. Rule for the calls: active = hit-call score of the fitted dose curve at least 0.9, where 1 is the maximum; inactive = score below 0.9.

Chain of Hypoxia-inducible factor 1-alpha (Homo sapiens) (Q16665 whole entry, looked up): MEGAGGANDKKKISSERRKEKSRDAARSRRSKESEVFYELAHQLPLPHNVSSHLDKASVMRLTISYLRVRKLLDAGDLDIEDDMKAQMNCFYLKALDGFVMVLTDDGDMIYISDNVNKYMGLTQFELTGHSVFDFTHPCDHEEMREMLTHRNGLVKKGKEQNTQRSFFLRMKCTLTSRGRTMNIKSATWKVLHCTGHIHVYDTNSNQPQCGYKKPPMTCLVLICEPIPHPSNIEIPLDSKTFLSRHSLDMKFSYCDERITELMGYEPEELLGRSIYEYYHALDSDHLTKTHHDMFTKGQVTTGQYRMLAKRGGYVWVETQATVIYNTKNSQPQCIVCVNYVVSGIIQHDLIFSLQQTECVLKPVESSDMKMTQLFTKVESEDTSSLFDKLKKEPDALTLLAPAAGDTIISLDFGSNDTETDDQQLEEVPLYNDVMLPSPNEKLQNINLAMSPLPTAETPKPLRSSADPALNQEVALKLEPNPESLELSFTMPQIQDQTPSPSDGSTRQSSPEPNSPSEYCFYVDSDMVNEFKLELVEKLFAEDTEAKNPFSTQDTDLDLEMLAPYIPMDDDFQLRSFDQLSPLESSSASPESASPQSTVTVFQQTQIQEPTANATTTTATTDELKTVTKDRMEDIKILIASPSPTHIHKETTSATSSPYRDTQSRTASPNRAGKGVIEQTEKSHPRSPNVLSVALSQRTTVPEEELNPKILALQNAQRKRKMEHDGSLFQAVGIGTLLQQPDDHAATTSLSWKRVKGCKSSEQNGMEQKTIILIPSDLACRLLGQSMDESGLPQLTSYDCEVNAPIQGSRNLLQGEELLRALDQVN
Chain of Heat shock factor protein 1 (Homo sapiens) (Q00613 whole entry, looked up): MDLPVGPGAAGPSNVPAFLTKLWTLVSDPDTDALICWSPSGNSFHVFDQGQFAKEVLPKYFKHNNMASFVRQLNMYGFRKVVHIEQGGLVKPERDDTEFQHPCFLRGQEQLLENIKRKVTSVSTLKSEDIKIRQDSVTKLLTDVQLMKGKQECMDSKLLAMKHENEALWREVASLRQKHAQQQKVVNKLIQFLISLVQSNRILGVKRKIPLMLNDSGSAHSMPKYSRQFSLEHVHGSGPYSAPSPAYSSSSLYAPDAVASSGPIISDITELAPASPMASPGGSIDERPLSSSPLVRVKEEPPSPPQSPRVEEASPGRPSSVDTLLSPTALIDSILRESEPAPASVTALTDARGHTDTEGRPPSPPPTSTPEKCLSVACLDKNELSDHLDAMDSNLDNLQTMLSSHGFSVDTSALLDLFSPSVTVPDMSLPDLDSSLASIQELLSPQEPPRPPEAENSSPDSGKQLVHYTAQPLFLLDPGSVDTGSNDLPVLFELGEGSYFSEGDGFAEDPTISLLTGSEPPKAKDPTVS
Chain of Hepatocyte nuclear factor 6 (Homo sapiens) (Q9UBC0 whole entry, looked up, the tested form may be a part): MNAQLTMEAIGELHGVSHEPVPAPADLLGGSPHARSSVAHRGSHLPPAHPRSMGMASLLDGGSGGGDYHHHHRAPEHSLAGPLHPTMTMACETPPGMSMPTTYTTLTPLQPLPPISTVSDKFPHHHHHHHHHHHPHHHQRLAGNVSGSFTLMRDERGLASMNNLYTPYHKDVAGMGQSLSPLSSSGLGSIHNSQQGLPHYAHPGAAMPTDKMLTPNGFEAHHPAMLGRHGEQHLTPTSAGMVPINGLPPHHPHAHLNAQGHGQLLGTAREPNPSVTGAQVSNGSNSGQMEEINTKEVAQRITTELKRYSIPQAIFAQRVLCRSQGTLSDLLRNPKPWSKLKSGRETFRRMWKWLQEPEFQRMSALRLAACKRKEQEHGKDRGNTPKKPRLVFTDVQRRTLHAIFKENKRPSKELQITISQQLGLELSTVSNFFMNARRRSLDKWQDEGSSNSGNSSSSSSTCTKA
Chain of Bile acid receptor (Homo sapiens) (Q96RI1 whole entry, looked up): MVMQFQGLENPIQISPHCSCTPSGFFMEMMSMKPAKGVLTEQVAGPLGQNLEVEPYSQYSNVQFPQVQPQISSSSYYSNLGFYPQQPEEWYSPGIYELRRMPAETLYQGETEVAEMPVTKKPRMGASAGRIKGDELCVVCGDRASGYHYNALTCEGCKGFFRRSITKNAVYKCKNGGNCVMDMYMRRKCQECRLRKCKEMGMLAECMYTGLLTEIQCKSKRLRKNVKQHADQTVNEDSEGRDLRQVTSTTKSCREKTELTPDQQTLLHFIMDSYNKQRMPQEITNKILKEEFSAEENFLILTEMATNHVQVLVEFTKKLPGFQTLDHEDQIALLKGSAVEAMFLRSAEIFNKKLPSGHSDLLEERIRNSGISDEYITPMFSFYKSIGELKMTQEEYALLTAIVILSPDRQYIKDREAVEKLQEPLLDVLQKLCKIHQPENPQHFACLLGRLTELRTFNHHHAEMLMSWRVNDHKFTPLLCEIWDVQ

With `COc1cccc([C@H](O)C2CCN(CCc3ccc(F)cc3)CC2)c1OC`, the call in assay [1], in assay [2], in assay [3], in assay [4], in [5] and in assay [7] was inactive. Moreover, the compound was classed as inactive in assay [8] and in assay [9]. In addition, in [6], the half-maximal activity concentration (AC50) is 27.4 µM (active).

Turning to `CC(C)(C)c1cc(/C=C2\SC(N)=NC2=O)cc(C(C)(C)C)c1O`, the AC50 in assay [1] is 8.2 µM (active); in assay [3], 11 µM (active); in assay [8] it was 20 µM (active); in assay [9] it was 15 µM (active). The result in [2], in [4], in [5], in assay [6] and in assay [7] was inactive.

`O=C1CCC(C2CCCCC2)CC1`: the concentration at half-maximal activity (AC50) in assay [1] was 151 µM (active) and 159 µM (active); in assay [3], 134 µM (active); in assay [6], 0.821 µM (active); in assay [8] it was 150 µM (active); in assay [9], 100 µM (active) and 154 µM (active) and 114 µM (active). In addition, the compound was called inactive in assay [1], in [2], in [3], in assay [4], in assay [5] and in [6]. For the same compound, the compound was called inactive in assay [7], in [8], in [9] and in assay [10].

Take `CN(C)C(=O)C1(N2CCCCC2)CCN(CC[C@@]2(c3ccc(Cl)c(Cl)c3)CN(C(=O)c3ccccc3)CCO2)CC1`: the result in assay [1], in assay [2], in [3], in [4], in assay [5] and in [7] was inactive. The outcome in [8], in [9] and in assay [10] was inactive. Also, in assay [6], the AC50 was 1.01 µM (active).

As to `COc1cc(C(=O)NC2CCN(C)CC2)ccc1Nc1ncc2c(n1)N(C1CCCC1)CC(F)(F)C(=O)N2C`, the outcome in [1], in [4], in assay [5], in assay [6], in [7] and in assay [8] was inactive. Also, the result in [10] was inactive. In addition, the AC50 in [2] is 0.872 µM (active); in [3] it was 4.8 µM (active); in assay [9], 2.37 µM (active).

Take `Cc1ccc(C(C)C)cc1`: the call in assay [1], in [2], in assay [3], in assay [4], in assay [5] and in assay [6] was inactive. Besides, the compound was classed as inactive in assay [7], in assay [8], in assay [9] and in [10].

In the case of `CCCCOC(=O)c1ccc(O)cc1`, the result in assay [1], in assay [2], in assay [3], in assay [4], in [5] and in assay [7] was inactive. The call in [8], in assay [9] and in assay [10] was inactive. In addition, the concentration at half-maximal activity (AC50) in assay [3] was 148 µM (active) and 151 µM (active); in assay [8] it was 148 µM (active); in [9] it was 143 µM (active) and 129 µM (active); in assay [10], 58.9 µM (active).

For the compound `CCCC(=O)OCCC(C)C`, the compound was classed as inactive in assay [1], in assay [2], in [3], in assay [4], in [5] and in [6]. In addition, the result in [7], in [8] and in [9] was inactive.

`CC1=CC(=O)/C(=C(/C)O)C(=O)O1`: the compound was called inactive in assay [1], in assay [2], in assay [3], in assay [4], in assay [5] and in assay [6]. In addition, the result in assay [7], in assay [8], in assay [9] and in assay [10] was inactive.

In the case of `CC(C)(c1cc(Br)c(O)c(Br)c1)c1cc(Br)c(O)c(Br)c1`, the AC50 was 16.3 µM (active) in assay [1]; 44.8 µM (active) in assay [3]; 47.1 µM (active) in [6]; 49.8 µM (active) and 49.3 µM (active) in [8]; 46.7 µM (active) and 48.6 µM (active) in assay [9]. Further, the call in assay [1], in [2], in assay [3], in assay [4], in [5] and in assay [6] was inactive. Also, the result in assay [7] and in assay [10] was inactive.

Consider `Cc1ccc2oc(CN(Cc3ccccc3)C(=O)Nc3c(F)cc(F)cc3F)c(-c3ccc(Cl)cc3)c2c1`, for which the outcome in assay [1], in [2], in assay [3], in assay [4], in [5] and in assay [6] was inactive. The call in [7], in assay [8] and in assay [9] was inactive.

Turning to `CCOC(=O)O[C@H](C)OC(=O)c1ccc2c(c1)cc(C(=O)NC1CCN(C(C)C)CC1)n2Cc1cc(-c2ccc(Cl)s2)on1`, the compound was classed as inactive in assay [1], in assay [2], in assay [3], in assay [4], in assay [5] and in assay [7]. In addition, the compound was called inactive in [8] and in assay [10]. In addition, the AC50 in [6] was 20.9 µM (active); in [9], 51.1 µM (active).

As for `Cc1cc(F)ccc1-c1cc(N2CC[C@@H](O)[C@H]2CO)ncc1N(C)C(=O)C(C)(C)c1cc(C(F)(F)F)cc(C(F)(F)F)c1`, the compound was called inactive in [1], in assay [2], in [3], in assay [4], in [5] and in assay [6]. For the same compound, the compound was called inactive in assay [7], in assay [8], in assay [9] and in assay [10].

Consider `NC(=O)c1nc(-c2cccc(-c3cc(F)ccc3OCC(F)(F)C(F)(F)F)c2)n[nH]1`, for which the AC50 in assay [1] is 51.6 µM (active); in [6], 2.7 µM (active); in assay [8], 59.9 µM (active); in [9] it was 51.2 µM (active). Besides, the compound was called inactive in [2], in [3], in assay [4], in assay [5] and in assay [7].

Turning to `CN1C(=O)N(c2ccccc2Br)Cc2cnc(Nc3ccc4c(c3)OCC(CO)O4)nc21` (stereo not given), the compound was classed as inactive in assay [1], in assay [2], in assay [3], in assay [4], in [5] and in assay [7]. Besides, in [8], the call was inactive. For the same compound, the AC50 was 9.59 µM (active) in assay [6] and 33.2 µM (active) in [9].

Consider `CCO[Si](CCCNC(N)=O)(OCC)OCC`, for which the compound was called inactive in assay [1], in assay [2], in assay [3], in assay [4], in assay [5] and in [7]. The compound was called inactive in [8], in assay [9] and in assay [10]. In addition, the AC50 in [6] was 6.4 µM (active).

Take `CCN(Cc1cccnc1)C(=O)c1cccc(Cl)c1[C@]1(C)C(=O)N(Cc2ccc(OC)cc2OC)c2ccc(Cl)cc21`: the compound was classed as inactive in [1], in assay [2], in assay [4], in assay [5], in assay [6] and in assay [7]. Besides, the concentration at half-maximal activity (AC50) in assay [3] is 7.7 µM (active); in [8], 40.4 µM (active); in assay [9] it was 7.17 µM (active); in [10], 1.47 µM (active).

Consider `O=C(Nc1ccc(Cl)cc1)Nc1ccc(Cl)c(Cl)c1`, for which the outcome in [1], in assay [2], in assay [4], in assay [5], in assay [6] and in assay [7] was inactive. The result in assay [8], in [9] and in assay [10] was inactive. Further, the AC50 in [3] was 5.89 µM (active).

The record behind these values is PubChem BioAssay (EPA / NIEHS).
